# Data from article PMC5540273 (PLoS ONE, 2017).
# Test system: TSSK3
# Conditions: concentration: 1 μM,replicates: in singlicate; n = 1
# 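Note: KINOMEscan kinase panel screen.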
row,Compound,%Inh [%]
1,CN(c1cccc(CNc2nc(Nc3ccc4c(c3)CC(=O)N4)ncc2C(F)(F)F)c1)S(C)(=O)=O,15
2,CC(=O)Nc1ccc(-c2cc3ncnc(SCC(=O)O)c3s2)cc1,0
3,COc1cccc(OC)c1C(=O)Nc1cccc(-c2nn3ccccc3c2-c2ccnc(Nc3cccc(F)c3)n2)c1 [GSK361065],0
4,CC(C(=O)NC1CCN(c2ccnc(Nc3ccc(F)cc3)n2)C1)c1ccc(Cl)cc1 (centres unmarked) [GSK1379713],5
5,Cc1ccc(CC(=O)N2CCc3cc(-c4cn(C)c5ncnc(N)c45)ccc32)cc1 [GSK2634758],13
6,Cl.Nc1n[nH]c2cc(-c3ccccn3)ccc12 [GSK2189892],8
7,Cl.c1ccc(Oc2ccc(Nc3ccnc4cc(-c5ccc(CN6CCNCC6)o5)ccc34)cc2)nc1 [GW567142],5
8,c1ccc(Oc2ccc(Nc3ccnc4ccc(-c5ccccn5)cc34)cc2)cc1 [GW407034],19
9,COc1cccc(C2=C(Nc3cccc(Cl)c3)C(=O)NC2=O)c1 [SB-341556],6
10,C[C@@H](Oc1cc(-n2cnc3cc(-c4cnn(C)c4)ccc32)sc1C(N)=O)c1ccccc1Cl [GSK580432],16
11,O=C(Nc1n[nH]c2cc(-c3ccco3)ccc12)C1CC1 [SB-737447],0
12,COc1cc2nccc(Nc3ccc(Oc4ccccc4)cc3)c2cc1OC.Cl [GI261656],11
13,CN(c1ccccc1CNc1nc(Nc2ccc3c(c2)CC(=O)N3)ncc1C(F)(F)F)S(C)(=O)=O,0
14,N#Cc1cccc(C(=O)NC2CCN(c3ccnc(Nc4ccc(F)cc4)n3)C2)c1 (centres unmarked) [GSK1379708],18
15,COc1cccc(CNC(=O)NC2CCN(c3ccnc(Nc4cc(OC)c(OC)c(OC)c4)n3)C2)c1 (centres unmarked) [GSK1379765],18
16,Cc1ccc2c(-c3ccnc(Nc4ccc(C(F)(F)F)cc4)n3)cnn2n1 [GW819776],0
17,O=C(Nc1ccc(Oc2ccc3nc(NC(=O)C4CC4)cn3n2)c(F)c1)c1cccn(-c2ccccc2)c1=O,0
18,CS(=O)(=O)Nc1ccc(-c2ccnc3[nH]ccc23)cc1 [GSK993273],26
19,CNC(=O)c1ccccc1Nc1nc(Nc2cccc(CS(C)(=O)=O)c2)ncc1C.O=CO [GSK1520489],0

row,Compound,%Inh [%]
1,O=C(Nc1cccc(C(F)(F)F)c1)c1cccc(Oc2ccc3nccn3n2)c1,16
2,COC(=O)Nc1nc2cc(Oc3ccc(NC(=O)Nc4cc(C(F)(F)F)ccc4Cl)cc3)ccc2[nH]1.Cl [GW697465],10
3,CC(C)c1nc(-c2cccc(NS(=O)(=O)c3ccccc3)c2)c(-c2ccnc(Nc3ccc4c(c3)CN(C)CC4)n2)s1 [GSK1649598],0
4,CC(=O)Nc1nc2cnc(Nc3cc(NC(=O)c4cccc(CC(C)(C)C#N)c4)ccc3C)nc2s1,1
5,CCn1c(-c2nonc2N)nc2cncc(CNC3CCNCC3)c21.Cl [SB-747651],6
6,CC(C)S(=O)(=O)N1CCN(Cc2ccc3c(c2)nc(NC(=O)c2ccsc2)n3C[C@H](O)c2ccccc2)CC1 [GW635815],16
7,COc1cc2ncn(-c3cc(OCC4CCCCC4)c(C(N)=O)s3)c2cc1OC [GSK204559],3
8,NC(=O)c1ccc(-c2cc3ncnc(SCC(=O)O)c3s2)cc1,0
9,COc1ccc(Nc2nccc(N3CCC(NC(=O)c4cccc(C#N)c4)C3)n2)cc1 (centres unmarked) [GSK1379730],12
10,CCOC(=O)N1CCC(n2cnc(-c3ccc(F)cc3)c2-c2ccnc(N)n2)CC1 [SB-219952],12
11,CCN1CCN(CCCC(=O)Nc2n[nH]c3nc(-c4ccc(O)cc4)c(Br)cc23)CC1 [SB-731579],0
12,CC(=O)c1c(-c2ccncc2)[nH]c(-c2ccncc2)c1C [GW493036],13
13,O=c1[nH]cc(-c2ccc(O)cc2)c2sc(-c3ccncc3)cc12 [GSK1033723],9
14,C[C@@H]1CCN(C(=O)N2CCCC2)C[C@@H]1N(C)c1ncnc2[nH]ccc12,4
15,CCn1c(-c2nonc2N)nc2cncc(Br)c21 [SB-738004],25
16,Cc1n[nH]c2cc(Nc3ccnc(Nc4cccc(CN5CCOCC5)c4)n3)ccc12 [GW682569],12
17,O=C(NOCC1CC1)c1cc(Br)c(F)c(F)c1Nc1ccc(I)cc1Cl,9
18,Cn1cc(-c2cccc3c(N)c(C(N)=O)nnc23)cn1,0

# Test system: TTK
# Conditions: concentration: 1 μM,replicates: in singlicate; n = 1
row,Compound,%Inh [%]
1,CN(c1cccc(CNc2nc(Nc3ccc4c(c3)CC(=O)N4)ncc2C(F)(F)F)c1)S(C)(=O)=O,97.5
2,CC(=O)Nc1ccc(-c2cc3ncnc(SCC(=O)O)c3s2)cc1,0
3,COc1cccc(OC)c1C(=O)Nc1cccc(-c2nn3ccccc3c2-c2ccnc(Nc3cccc(F)c3)n2)c1 [GSK361065],5
4,CC(C(=O)NC1CCN(c2ccnc(Nc3ccc(F)cc3)n2)C1)c1ccc(Cl)cc1 (centres unmarked) [GSK1379713],11
5,Cc1ccc(CC(=O)N2CCc3cc(-c4cn(C)c5ncnc(N)c45)ccc32)cc1 [GSK2634758],0
6,Cl.Nc1n[nH]c2cc(-c3ccccn3)ccc12 [GSK2189892],14
7,Cl.c1ccc(Oc2ccc(Nc3ccnc4cc(-c5ccc(CN6CCNCC6)o5)ccc34)cc2)nc1 [GW567142],0
8,c1ccc(Oc2ccc(Nc3ccnc4ccc(-c5ccccn5)cc34)cc2)cc1 [GW407034],1
9,COc1cccc(C2=C(Nc3cccc(Cl)c3)C(=O)NC2=O)c1 [SB-341556],13
10,C[C@@H](Oc1cc(-n2cnc3cc(-c4cnn(C)c4)ccc32)sc1C(N)=O)c1ccccc1Cl [GSK580432],25
11,O=C(Nc1n[nH]c2cc(-c3ccco3)ccc12)C1CC1 [SB-737447],18
12,COc1cc2nccc(Nc3ccc(Oc4ccccc4)cc3)c2cc1OC.Cl [GI261656],0
13,CN(c1ccccc1CNc1nc(Nc2ccc3c(c2)CC(=O)N3)ncc1C(F)(F)F)S(C)(=O)=O,99.5
14,N#Cc1cccc(C(=O)NC2CCN(c3ccnc(Nc4ccc(F)cc4)n3)C2)c1 (centres unmarked) [GSK1379708],0
15,COc1cccc(CNC(=O)NC2CCN(c3ccnc(Nc4cc(OC)c(OC)c(OC)c4)n3)C2)c1 (centres unmarked) [GSK1379765],22
16,Cc1ccc2c(-c3ccnc(Nc4ccc(C(F)(F)F)cc4)n3)cnn2n1 [GW819776],38
17,O=C(Nc1ccc(Oc2ccc3nc(NC(=O)C4CC4)cn3n2)c(F)c1)c1cccn(-c2ccccc2)c1=O,10
18,CS(=O)(=O)Nc1ccc(-c2ccnc3[nH]ccc23)cc1 [GSK993273],60
19,CNC(=O)c1ccccc1Nc1nc(Nc2cccc(CS(C)(=O)=O)c2)ncc1C.O=CO [GSK1520489],93.8

row,Compound,%Inh [%]
1,O=C(Nc1cccc(C(F)(F)F)c1)c1cccc(Oc2ccc3nccn3n2)c1,0
2,COC(=O)Nc1nc2cc(Oc3ccc(NC(=O)Nc4cc(C(F)(F)F)ccc4Cl)cc3)ccc2[nH]1.Cl [GW697465],1
3,CC(C)c1nc(-c2cccc(NS(=O)(=O)c3ccccc3)c2)c(-c2ccnc(Nc3ccc4c(c3)CN(C)CC4)n2)s1 [GSK1649598],23
4,CC(=O)Nc1nc2cnc(Nc3cc(NC(=O)c4cccc(CC(C)(C)C#N)c4)ccc3C)nc2s1,12
5,CCn1c(-c2nonc2N)nc2cncc(CNC3CCNCC3)c21.Cl [SB-747651],0
6,CC(C)S(=O)(=O)N1CCN(Cc2ccc3c(c2)nc(NC(=O)c2ccsc2)n3C[C@H](O)c2ccccc2)CC1 [GW635815],29
7,COc1cc2ncn(-c3cc(OCC4CCCCC4)c(C(N)=O)s3)c2cc1OC [GSK204559],30
8,NC(=O)c1ccc(-c2cc3ncnc(SCC(=O)O)c3s2)cc1,13
9,COc1ccc(Nc2nccc(N3CCC(NC(=O)c4cccc(C#N)c4)C3)n2)cc1 (centres unmarked) [GSK1379730],0
10,CCOC(=O)N1CCC(n2cnc(-c3ccc(F)cc3)c2-c2ccnc(N)n2)CC1 [SB-219952],0
11,CCN1CCN(CCCC(=O)Nc2n[nH]c3nc(-c4ccc(O)cc4)c(Br)cc23)CC1 [SB-731579],0
12,CC(=O)c1c(-c2ccncc2)[nH]c(-c2ccncc2)c1C [GW493036],3
13,O=c1[nH]cc(-c2ccc(O)cc2)c2sc(-c3ccncc3)cc12 [GSK1033723],11
14,C[C@@H]1CCN(C(=O)N2CCCC2)C[C@@H]1N(C)c1ncnc2[nH]ccc12,89
15,CCn1c(-c2nonc2N)nc2cncc(Br)c21 [SB-738004],0
16,Cc1n[nH]c2cc(Nc3ccnc(Nc4cccc(CN5CCOCC5)c4)n3)ccc12 [GW682569],37
17,O=C(NOCC1CC1)c1cc(Br)c(F)c(F)c1Nc1ccc(I)cc1Cl,0
18,Cn1cc(-c2cccc3c(N)c(C(N)=O)nnc23)cn1,1
